# This is part of a sample that, as a whole, favours compounds with a hit. Of some 83,000 tested, about 20% had one in any assay.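 Compound tested at a single concentration for 48 hours in 96-well plates; a percent growth value below 10 was scored as active.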 Values without a mark were called inactive. Activity calls are given as the source filed them.
# Test system: OVCAR-4 ovarian
# Assay: NCI-60 one-dose screen, 48 h (100 = growth as untreated, 0 = no growth, -100 = all killed)
# Conditions: 10 µM unless noted
# Procedure: Growth inhibition of the OVCAR-4 human tumor cell line is measured as a screen for anti-cancer activity. Cells are grown in 96 well plates and exposed to the test compound for 48 hours. Compounds are tested at a single concentration, which is 10^-5 M for most compounds. The reported endpoint is percent growth (GI% or GIPRCNT), where numbers from 0 - 100% represent growth inhibition, and numbers from -100% - 0 represent cell death. For example, a value of 40 represents 60% growth inhibition. A value of 0 means no net growth occurred over the course of the experiment. A value of -40 indicates 40% of cells at the beginning of the experiment died by the end of the experiment. A value of -100 means all cells are dead at the end of the experiment.
# NCI-60 Human Tumor Cell Lines Screen was performed using the standard one-dose NCI protocol, which is described in more detail at https://dtp.cancer.gov/discovery_development/nci-60/default.htm.
# Compounds with GIPRCNT values below 10 were considered active. Activity score was based on GIPRCNT using the following formula: […]
# Score is 0 for GIPRCNT values of 100 or above, 50 for GIPRCNT values of 0, and 100 for GIPRCNT values of -100.
row,Compound,growth
1,Cc1nc2ccc(C(=O)NCc3cc(C(=O)O)c(C)o3)cc2nc1C,95.4%
2,C=CCN1C(=O)[C@]2(SC1=S)[C@H](c1cccc(Cl)c1)CN(C)[C@]21C(=O)NC2C=CC(Cl)=C[C@H]21 (stereo not given in full),49.4%
3,Cc1[nH]c(-c2nc3ccccc3[nH]2)c(C)c1C(=O)N1CCc2sccc2C1,83.3%
4,OC(COc1cccc2ccccc12)CN1CCN(c2ccccc2)CC1 (stereo not given),91.9%
5,CN1C[C@@H](c2ccc(Cl)cc2)[C@]2(NC(=S)N(c3ccc(F)c(Cl)c3)C2=O)[C@@]12C(=O)NC1C=CC(Cl)=C[C@H]12 (stereo not given in full),57%
6,CCCCNCC(=O)Nc1ccc(C(=O)OCC)cc1,114%
7,c1ccc2c(c1)ncn2-c1nc2ccccc2n2c1nc1ccccc12,67.9%
8,COc1ccc(/C=C2\C=C(c3ccccc3)N(CCc3ccccc3)C2=O)cc1OC,-5.49% (active)
9,Cc1cc(N(CCCNc2ccnc3cc(Cl)ccc23)Cc2ccccn2)nc(N2CCCC2)n1,63.1%
10,Cn1ccnc1C(=O)/C=C/c1ccc(C(=O)Nc2ccc(S(F)(F)(F)(F)F)cc2)cc1,33.5%
11,COc1ccc(O)c(-c2cc(-c3ccccc3)c(C#N)c(=O)[nH]2)c1,97.4%
12,CCn1nc(C#Cc2c(C)ccc3c(Nc4ccc(Cl)cc4)nccc23)c2c(N)ncnc21,41.5%
13,CCCN1CCN(c2ccc3nc(-c4ccc5nc(-c6cc(OC)c(OC)c(OC)c6)[nH]c5c4)[nH]c3c2)CC1,89.9%
14,CCOc1ccc(-c2nc3ccc(-c4nc5ccc(N6CCN(C)CC6)cc5[nH]4)cc3[nH]2)cc1OCC,7.29% (active)
15,CO/C(=C1/NC(=O)C(Cc2ccc(O)c(Br)c2)N(C)C(=O)C(C)NC(=O)CCC/C=C(\C)CCC(C)OC1=O)c1ccccc1 (stereo not given),0.0232% (active)
16,CCCCCCN(CCCCCC)CC(O)c1cccc2ccc(Cl)cc12 (stereo not given),70%
17,Cc1ccc(/C(=N\N=C(N)N)c2ccccc2)cc1,15.8%
18,COc1cccc(/C=C2\COc3ccc(O)cc3C2=O)c1OC,92.5%
19,CCNCCNc1cc(-c2ccc(C(=O)OC)cc2)c(C#N)c2nc3ccccc3n12,-19.2% (active)
20,COc1ccc(-c2cn(-c3cccc(C(=O)/C=C/c4cc(OC)c(OC)c(OC)c4)c3)c(=O)[nH]2)cc1,25%

row,Compound,growth
1,COc1cc2c(=O)n(CCCn3ccnc3)c3c4cc5c(cc4ccc3c2cc1OC)OCO5,28.6%
2,CN(C)CCn1cc(-c2ccc3c(Nc4ccc(CC(=O)Nc5cccc(F)c5)cc4)ncnc3c2)cn1,-76.5% [30 µM] (active)
3,CC(C)c1ccc(NC(=O)Cc2ccc(Nc3ncnc4cc(-c5cnn(CCN(C)C)c5)ccc34)cc2)cc1,-83.1% [30 µM] (active)
4,Cl.Fc1c[c-]c(-c2ccccn2)c(F)c1.[Pt].c1ccc([PH+](c2ccccc2)c2ccccc2[PH+](c2ccccc2)c2ccccc2)cc1,-97.3% (active)
5,CC(C)n1nc(C#Cc2cccc3cc(-c4cccc(C(F)(F)F)c4)ncc23)c2c(N)ncnc21,78.8%
6,CCCCn1c(=O)[nH]c(N)c(C(c2ccc(F)cc2)c2c(N)[nH]c(=O)n(CCCC)c2=O)c1=O,64.6%
7,O=c1oc2ccc(Cl)cc2cc1-c1cs/c(=N/N=C\c2ccc(Cl)cc2)n1/N=C/c1ccc(Cl)cc1,98.5%
8,CCOC(=O)Cc1csc2nc(-c3ccccc3)nn12,105%
9,Cc1ccc2c(n1)C(=O)C(Oc1ccc(F)cc1)=CC2=O,96.6%
10,OC(c1cccc(OCc2ccccc2)c1)c1nnc(-c2ccccc2)o1 (stereo not given),87.1%
11,Cc1cn(C2CCCCC2)c(=O)[nH]c1=O,90.8%
12,COc1ccc(-c2cc(-c3ccc(Nc4nc(Nc5ccccc5)nc(Nc5ccc(Cl)cc5)n4)cc3)nc(N)n2)cc1,56.5%
13,COc1ccc(/C=C(\C#N)n2nnc3cc(F)c(F)cc32)c(OC)c1OC,60.6%
14,CCCCNC(=O)c1cc(NCc2cc(O)ccc2O)ccc1O,90.8%
15,COc1cc2oc(-c3cccc(C(=O)Nc4ccc(C)cc4)c3)cc(=O)c2c(OC)c1OC,59.8%
16,COc1cc(/C=C/C(=O)c2ccc(Nc3nc(Nc4ccccc4)nc(Nc4ccc(Cl)cc4)n3)cc2)cc(OC)c1OC,61%
17,Cc1ccc(C)c2c1C(=O)OC2=O,109%
18,CN(C)c1ccc2cc(-c3ccc(Cl)c(Cl)c3)c(N)nc2c1,9.09% (active)
19,C[C@H]1[C@H](C)CC[C@]2(C(=O)N3CCN(C)CC3)CC[C@]3(C)C(=CC[C@@H]4[C@@]5(C)C/C(=C/c6cccnc6)C(=O)C(C)(C)[C@@H]5CC[C@]43C)[C@H]12,-24.9% (active)
20,COc1cc2c(cc1OC)-c1ccc3cc4c(cc3c1N(CCCN1CCCCC1)C2)OCO4,63.4%
